High-throughput results as filed in PubChem BioAssay.
HP1b chromo inh = HTS for Inhibitors of HP1-beta Chromodomain Interactions with Methylated Histone Tails | Chromobox protein homolog 1 (Homo sapiens), P83916 | AlphaScreen HP1-beta / biotin-H3K9me3 peptide binding | Potency, µM (titrated, usually from 114 µM), for inactives: top-dose activity change, negative = inhibition, usual class: inhibitors | hit rate 0.56% among 390,000 | AID 540317, 2011; further: nearly all actives have a fitted effect of over 70% in size
Target sequence (P83916 whole entry, looked up): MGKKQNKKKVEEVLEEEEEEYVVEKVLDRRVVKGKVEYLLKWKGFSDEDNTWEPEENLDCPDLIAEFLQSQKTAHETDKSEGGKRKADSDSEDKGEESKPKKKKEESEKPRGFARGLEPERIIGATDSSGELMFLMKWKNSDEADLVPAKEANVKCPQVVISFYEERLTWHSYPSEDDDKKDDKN
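Compound inhibition of the preformed complex between 50 nM HP1-beta and 50 nM biotinylated H3K9me3 peptide was read by AlphaScreen. Buffer was PBS pH 7.4 with 0.01% Tween-20. Incubations ran 30 min at room temperature, with 10 ug/mL donor/acceptor beads.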
BAZ2B inh = qHTS Assay for Inhibitors of BAZ2B | Bromodomain adjacent to zinc finger domain protein 2B (Homo sapiens), Q9UIF8 | Potency, µM (doses to about 114 µM), for inactives: at the highest dose activity change, negative = inhibition, actives largely listed as inhibitors | AlphaScreen BAZ2B-H3K14Ac peptide displacement | AID 504333, 2011 | hit rate 4.4% among 360,000; further: on the % scale 0 is the no-effect control and ±100 the full control effect; nearly all actives have a fitted effect of over 60% in size
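Compounds, titrated to a top concentration of 110 uM, were incubated 30 min at room temperature with preformed BAZ2B/acetyl-K14 H3 peptide complex (50 nM each). Proximity signal was measured by AlphaScreen after 20 min with beads.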
JMJD2A Tudor = qHTS Assay for Inhibitors of JMJD2A-Tudor Domain; Lysine-specific demethylase 4A (Homo sapiens), O75164; AlphaScreen JMJD2A-Tudor / H3K4me3 peptide binding; Potency, µM (top dose mostly 114 µM), inactives show at the highest dose activity change, negative = inhibition, usual class: inhibitors; hit rate 4.4% among 390,000; AID 504339, 2011; further: on the % scale 0 is the no-effect control and ±100 the full control effect; nearly all actives have a fitted effect of over 50% in size
GLS inhibitor = qHTS for Inhibitors of Glutaminase (GLS); Glutaminase kidney isoform, mitochondrial (Homo sapiens), O94925; GLS enzymatic activity, qHTS titration; Potency, µM (series often up to 45.5 µM), without a hit: at the top dose activity change, negative = inhibition, actives largely listed as inhibitors; hit rate 0.21% among 410,000; further: on the % scale 0 is the no-effect control and ±100 the full control effect
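Two-point fluorescence kinetic (t0, 30 min RT) for hKGA; glutamate detected via glutamate oxidase–HRP–Amplex Red. Substrate: 1 mM L-glutamine solution; buffer 45 mM KH2PO4, pH 8.2.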
G9a block = qHTS Assay for Inhibitors of Histone Lysine Methyltransferase G9a; Histone-lysine N-methyltransferase EHMT2 (Homo sapiens), Q96KQ7; AID 504332, 2011; G9a H3K9 monomethylation, AlphaScreen, 2 h; Potency, µM (doses to about 102 µM), for inactives: at the highest dose activity, negative = inhibition, hits mostly inhibitors; hit rate 8.8% among 350,000; further: on the % scale 0 is the no-effect control and ±100 the full control effect; nearly all actives have a fitted effect of over 75% in size
Target sequence (Q96KQ7 913-1193 limits assumed): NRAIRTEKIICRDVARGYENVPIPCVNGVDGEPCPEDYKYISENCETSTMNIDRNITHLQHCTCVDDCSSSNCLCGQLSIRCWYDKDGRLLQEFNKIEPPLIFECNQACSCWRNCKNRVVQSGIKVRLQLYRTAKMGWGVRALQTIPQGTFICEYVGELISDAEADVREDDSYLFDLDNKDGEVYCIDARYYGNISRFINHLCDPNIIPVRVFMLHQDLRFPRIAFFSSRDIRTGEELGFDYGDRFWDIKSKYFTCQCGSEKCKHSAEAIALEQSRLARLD
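Quantitative HTS format: methyltransferase activity on a biotin-tagged H3K9 peptide is measured by AlphaScreen, using a rabbit anti-monomethyl-H3K9 antibody with streptavidin donor and anti-IgG acceptor beads. Final levels are 20 nM enzyme, 500 nM peptide, 20 uM SAM; 2 h RT.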
The depositor's hits bear a star; ? = inconclusive; . = not tested or not shown; ! = repeats disagree; [ ] = dose if it differs, or a comment. Compounds with a hit are over-represented: about 10% of the library has one in this group of screens. The call rests on the fitted dose curve; in most records, active means well fitted curve in the direction sought with a large enough effect; inconclusive means small, poorly fitted or top-dose-only effect, or another doubt; inactive means no such curve, though single readings can be large; an effect the other way counts as inactive or inconclusive. Potency means the concentration at half of the fitted maximal effect.

SMILES	HP1b chromo inh	BAZ2B inh	JMJD2A Tudor	GLS inhibitor	G9a block
CCCC(=O)Nc1sc(C)c(C)c1C#N	-6%	-23%	-12%	-1%	45µM*
O=C(c1ccccc1)C1CCN(C(=O)Nc2ccccc2)CC1	23%	2%	-13%	0%	-2%
c1nc(SSc2ncnc3nc[nH]c23)c2[nH]cnc2n1	?	.	0.79µM*	-25%	.
N#Cc1c(N)sc2c1CCCCCC2	?	?	?	-4%	18µM*
CSc1nc2ccc(NC(=O)C3=NN(c4ccccc4)C(=O)CC3)cc2s1	-2%	-31%	?	-20%	45µM*
CC1=C(C(=O)Nc2ccc(CC(=O)NCc3ccccc3C)cc2)SCCO1	47%	?	-16%	5%	23%
O=C(c1cn(-c2ccccc2)nc1-c1cccc(Br)c1)N1CCOCC1	45%	-16%	-5%	4%	-30%
COc1cccc([C@@H]2CC=C(C(=O)O)[C@H](c3ccc(C)cc3)N2S(=O)(=O)c2ccc(C)cc2)c1	33%	.	-5%	3%	.
Cc1ccccc1-c1n[nH]c(=S)n1/N=C/c1c(C)nn(-c2ccccc2)c1C	25%	-5%	?	?	1µM*
O=C(NNC(=S)Nc1ccccc1)Nc1ccccc1	17%	-24%	-16%	3%	.
O=C(Nc1cccc(F)c1)c1c(O)c2ccccc2[nH]c1=O	50%	-27%	-12%	5%	-3%
CCc1ccccc1NC(=O)CN(C)Cc1nc(N)nc(Nc2ccccc2C)n1	10%	-38%	?	-14%	-32%
O=C(CSc1nc(N2CCCCC2)nc(N2CCCCC2)n1)N1CCN(c2ccccc2)CC1	15%	-36%	-26%	-7%	?
Cc1ccn2c(Nc3ccccc3)c(-c3ccccn3)nc2c1	27%	20µM*	50µM*	-27%	42%[59 µM]
CC(=O)N1CN(Cc2ccccn2)Cc2c1sc1c2CCCC1	28%	28µM*	40µM*	13%	?
O=C(CSC1=Nc2ccccc2C2=NC(Cc3ccccc3)C(=O)N12)Nc1ccccc1F (configuration not stated)	49%	2%	-21%	-4%	-6%[59 µM]
COc1ccccc1NC(=O)C1=C(C)Nc2nc(SCc3ccccc3)nn2C1c1cccnc1 (configuration not stated)	15%	79µM*	-19%	13%	1%[59 µM]
CN(c1ccc(C(=O)N2CCOCC2)cc1[N+](=O)[O-])C1CCCCC1	-8%	50µM*	-32%	9%	?
Oc1ccc2ccccc2c1/C=N/Nc1ccccc1	-57%	-35%	50µM*	36%	7.1µM*
CCCCOc1ccc(C(=O)Nc2ccc3c(c2)C(=O)NC3=O)cc1	35%	-25%	-5%	0%	13%
COc1ccc(C(=O)NCCSc2c(C)[nH]c3ccccc23)cc1	16%	71µM*	-33%	1%	-49%[59 µM]
Cc1ccc2nc(-c3ccc(N4C(=NC(=O)CCC(=O)O)SC5CS(=O)(=O)CC54)cc3)sc2c1 (configuration not stated)	?	?	?	?	45µM*
COc1ccc(N2CCN(CC(=O)N3c4ccccc4CC3C)CC2)cc1 (configuration not stated)	25µM*	35µM*	2.8µM*	29%	8.9µM*
CCOc1cc(N2CCOCC2)c(OCC)cc1NC(=O)C(C)Oc1ccccc1 (configuration not stated)	-17%[57 µM]	.	35µM*	22%	.
CCOc1ccccc1NC(=O)CCS(=O)(=O)c1ccc2c(c1)CC(C)N2C(C)=O (configuration not stated)	21%[57 µM]	2%	-9%	0%	25µM*
SMILES	HP1b chromo inh	BAZ2B inh	JMJD2A Tudor	GLS inhibitor	G9a block
CC(=O)Nc1ccc(-n2c(=O)c3ccccc3c3ccccc3c2=O)cc1	26%	-1%	-3%	4%	-38%
CC(=O)N1c2ccccc2C(=O)C1N1CCN(c2ccccc2)CC1 (configuration not stated)	19%	-30%	-16%	10%	-8%[59 µM]
COc1ccc(NS(=O)(=O)c2ccc(N/N=C/c3ccc(N4CCOCC4)cc3)c([N+](=O)[O-])c2)cc1	-6%	?	-6%	-3%	-17%[59 µM]
O=C(CNCCC1=CCCCC1)Nc1ccc(N2CCCCCC2)cc1	16µM*	13µM*	20µM*	26%	?
O=C(NCc1ccccc1)c1ccc(-c2ccccc2C(F)(F)F)o1	63%	9%	17%	-9%	40µM*
O=c1[nH]cnc2c1sc(=S)n2-c1ccccc1	-36%	6%	89µM*	-18%	2.2µM*
CC(Sc1nnc2n1CCCCC2)C(=O)Nc1ccc(S(N)(=O)=O)cc1 (configuration not stated)	9%	5%	-11%	1%	45µM*
COc1cc(/C=C2\SC(=S)N(NS(=O)(=O)c3ccc(C)cc3)C2=O)ccc1O	?	?	-1%[11.4 µM]	63%	25µM*
S=C(Nc1ccccc1Oc1ccccc1)NC1CCCC1	32%	-34%	-9%	-3%	-28%
O=C(c1cnccn1)N1CCC[C@@]2(CCN(c3ncccn3)C2)C1	.	.	.	.	2%[12.7 µM]
CN(C(=O)c1cccnc1)c1nnc(-c2cnccn2)s1	12%	8%	-4%	12%	-6%[2.33 µM]
N/C(=N\OCc1ccc([N+](=O)[O-])cc1)c1ccccn1	21%	-18%	-20%	5%	?
O=C(C1CCN(S(=O)(=O)c2cnc[nH]2)CC1)N(CCc1ccccc1)Cc1ccccc1	33%	0%	-8%	-1%	-32%
O=C(COC(=O)CCCOc1ccc(Cl)cc1Cl)NCc1ccccc1	84%	13%	23%	3%	32%
O=C(CSc1ncnc2sc3c(c12)CCCC3)NC1CCS(=O)(=O)C1 (configuration not stated)	14%	.	-23%	6%	.
CC(=O)Nc1ccc2c(c1)C(=O)c1cccc(C(=O)O)c1-2	36%	.	-12%	1%	.
C/C=C/COC(=O)c1[nH]c2c(c1C)C(=O)CC(c1ccco1)C2 (configuration not stated)	-8%	50µM*	50µM*	-31%	45µM*
O=C(Cc1cccc2ccccc12)Nc1cccnc1	34%	-19%	-5%	3%	19%[59 µM]
CCc1nnc(NC(=O)c2sc3nc4c(cc3c2N)CCCCCC4)s1	-4%	-12%	-25%	-6%	45µM*
